Measurements published in PubChem BioAssay (EPA / NIEHS).
Several values for one entry are separate records, joined by “and”; a condition that tells them apart may be missing. Equal entries are not always repeated. The source holds several records for some structures; these can differ, active in one and inactive in another. Activity calls are given as the source filed them. Rule for the calls: active = hit-call score of the fitted dose curve at least 0.9, where 1 is the maximum; inactive = score below 0.9.

Key:
[1] = BSK_hDFCGF_SRB: Viability Assessment in the BioMAP Diversity Plus: hDFCGF Assay (AID 2283061); conditions: primary human foreskin fibroblasts;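 note: cells exposed to compound for 24 h before the read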
Outline: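 Primary human foreskin fibroblasts; 24 h post-dose; fixed 10% TCA, stained 0.1% SRB, A560 read; total protein as overt cytotoxicity measure; curves fit bidirectionally vs DMSO control.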

[2] = read-out: TIMP metallopeptidase inhibitor 1 (TIMP1), TIMP1 (gene 7076); test: BSK_hDFCGF_TIMP1: BioMAP Diversity Plus: hDFCGF Assay for TIMP metallopeptidase inhibitor 1 (TIMP1) Biomarker Activity (AID 2283062); conditions: primary human foreskin fibroblasts; actives raise or lower the signal
Outline: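 ELISA readout of TIMP-1 from human dermal foreskin fibroblast cultures 24 h post-dosing. Curves were fitted in both directions against DMSO baseline, with SRB total-protein staining in parallel cultures as a cytotoxicity check.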

[3] = read-out: Monokine induced gamma interferon (MIG), CXCL9 (gene 4283); test: BSK_hDFCGF_MIG: BioMAP Diversity Plus: hDFCGF Assay for Monokine induced gamma interferon (MIG) Biomarker Activity (AID 2283063); conditions: primary human foreskin fibroblasts; actives raise or lower the signal
Outline: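 Fibroblasts (human foreskin, primary) dosed, 24 h, MIG by ELISA; fit bidirectional vs DMSO.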

[4] = read-out: Matrix Metallopeptidase 1 (MMP1), MMP1 (gene 4312); test: BSK_hDFCGF_MMP1: BioMAP Diversity Plus: hDFCGF Assay for Matrix Metallopeptidase 1 (MMP1) Biomarker Activity (AID 2283064); conditions: primary human foreskin fibroblasts; actives raise or lower the signal
Outline: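 Primary human foreskin fibroblasts in the hDFCGF system were dosed with test chemical, and MMP1 was measured by ELISA 24 h later. Values come from bidirectional curve fitting against the DMSO baseline.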

[5] = read-out: Vascular cell adhesion molecule 1 (VCAM1), VCAM1 (gene 7412); test: BSK_hDFCGF_VCAM1: BioMAP Diversity Plus: hDFCGF Assay for Vascular cell adhesion molecule 1 (VCAM1) Biomarker Activity (AID 2283065); conditions: primary human foreskin fibroblasts; actives raise or lower the signal;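 for AC50: VCAM-1 protein level quantified by ELISA after 24 h chemical exposure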
Outline: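 ELISA read-out of VCAM-1 on human skin fibroblasts, 24 h post-dose; gain or loss of signal fitted bidirectionally against DMSO baseline.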

[6] = read-out: Plasminogen activator inhibitor-1 (PAI1), SERPINE1 (gene 5054); test: BSK_hDFCGF_PAI1: BioMAP Diversity Plus: hDFCGF Assay for Plasminogen activator inhibitor-1 (PAI1) Biomarker Activity (AID 2283066); conditions: primary human foreskin fibroblasts; actives raise or lower the signal
Outline: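 Human foreskin fibroblast primary cells, 24 h chemical exposure; PAI-1 measured by ELISA. Bidirectional fitting relative to DMSO; parallel cultures stained with SRB for total protein to flag overt cytotoxicity.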

[7] = read-out: Intercellular Adhesion Molecule 1 (ICAM1), ICAM1 (gene 3383); test: BSK_KF3CT_ICAM1: BioMAP Diversity Plus: KF3CT Assay for Intercellular Adhesion Molecule 1 (ICAM1) Biomarker Activity (AID 2283067); conditions: primary human keratinocytes with fibroblasts; actives raise or lower the signal
Outline: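 ELISA readout of ICAM-1; KF3CT human skin co-culture (keratinocytes + foreskin fibroblasts), 24 h post-dose; gain/loss fit vs DMSO baseline.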

[8] = read-out: Interferon-gamma inducible Protein 10 (IP10), CXCL10 (gene 3627); test: BSK_KF3CT_IP10: BioMAP Diversity Plus: KF3CT Assay for Interferon-gamma inducible Protein 10 (IP10) Biomarker Activity (AID 2283068); conditions: primary human keratinocytes with fibroblasts; actives raise or lower the signal
Outline: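 Signal is secreted/surface IP-10 by ELISA in a human primary skin co-culture of keratinocytes and foreskin fibroblasts, taken 24 h post-dosing; DMSO served as negative control.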

[9] = BSK_KF3CT_SRB: Viability Assessment in the BioMAP Diversity Plus: KF3CT Assay (AID 2283069); conditions: primary human keratinocytes with fibroblasts;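 note: total protein by sulforhodamine B staining as a cytotoxicity measure; read 24 h after compound addition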
Outline: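 Human primary keratinocyte plus foreskin fibroblast co-culture exposed to chemicals for 24 h. Total protein measured by 0.1% sulforhodamine B staining after 10% TCA fixation, read at 560 nm; bidirectional fitting versus DMSO baseline.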

[10] = read-out: TIMP metallopeptidase inhibitor 2 (TIMP2), TIMP2 (gene 7077); test: BSK_KF3CT_TIMP2: BioMAP Diversity Plus: KF3CT Assay for TIMP metallopeptidase inhibitor 2 (TIMP2) Biomarker Activity (AID 2283071); conditions: primary human keratinocytes with fibroblasts; actives raise or lower the signal
Outline: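 Co-culture of human primary keratinocytes and foreskin fibroblasts, measured 24 h after chemical dosing. TIMP-2 quantified by ELISA and fitted in both directions relative to DMSO. Cytotoxicity checked in parallel cultures by SRB total-protein staining.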

[11] = read-out: C-C motif chemokine 2 (Homo sapiens) (UniProt P13500); test: BSK_KF3CT_MCP1: BioMAP Diversity Plus: KF3CT Assay for Monocyte Chemoattractant Protein 1 (MCP1/CCL2) Biomarker Activity (AID 2283073); conditions: primary human keratinocytes with fibroblasts; actives raise or lower the signal
Outline: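 KF3CT skin co-culture (keratinocytes/foreskin fibroblasts), 24 h post-dose; MCP-1 by ELISA; gain/loss of signal fit bidirectionally vs DMSO baseline.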

[12] = read-out: Matrix Metallopeptidase 9 (MMP9), MMP9 (gene 4318); test: BSK_KF3CT_MMP9: BioMAP Diversity Plus: KF3CT Assay for Matrix Metallopeptidase 9 (MMP9) Biomarker Activity (AID 2283074); conditions: primary human keratinocytes with fibroblasts; actives raise or lower the signal;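 for AC50: MMP9 protein level quantified by ELISA in the co-culture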
Outline: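 Keratinocyte plus foreskin fibroblast human primary skin co-culture was dosed with chemical and MMP-9 was quantified by ELISA 24 h later. Bidirectional curve fitting used DMSO as negative control and activity baseline.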

[13] = read-out: urokinase plasminogen activator (uPA), PLAU (gene 5328); test: BSK_KF3CT_uPA: BioMAP Diversity Plus: KF3CT Assay for urokinase plasminogen activator (uPA) Biomarker Activity (AID 2283075); conditions: primary human keratinocytes with fibroblasts; actives raise or lower the signal
Outline: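 Human keratinocyte plus foreskin fibroblast primary co-culture exposed to chemical for 24 h. uPA levels were quantified by ELISA, and activity was fitted bidirectionally against a DMSO negative-control baseline.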

[14] = read-out: CD40, CD40 (gene 958); test: BSK_LPS_CD40: BioMAP Diversity Plus: LPS Assay for CD40 Biomarker Activity (AID 2283076); conditions: primary human HUVEC with PBMC; actives raise or lower the signal
Outline: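 ELISA readout of CD40 in HUVEC/PBMC co-culture (BSK_LPS system), 24 h post-dosing; bidirectional curve fit, DMSO baseline; parallel SRB total-protein staining for cytotoxicity.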

[15] = read-out: Interleukin-8 (IL8), CXCL8 (gene 3576); test: BSK_LPS_IL8: BioMAP Diversity Plus: LPS Assay for Interleukin-8 (IL8) Biomarker Activity (AID 2283078); conditions: primary human HUVEC with PBMC; actives raise or lower the signal
Outline: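 HUVEC + PBMC co-culture, LPS-activated; test chemicals dosed, IL-8 read by ELISA at 24 h. Bidirectional curve fit vs DMSO baseline (gain or loss of signal).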

[16] = BSK_LPS_SRB: Viability Assessment in the BioMAP Diversity Plus: LPS Assay (AID 2283079); conditions: primary human HUVEC with PBMC;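 note: total protein by sulforhodamine B absorbance as a cytotoxicity measure; measured one day after compound addition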
Outline: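 HUVEC + PBMC co-culture, LPS-stimulated; compound 24 h. 10% TCA fix, 0.1% SRB stain, A560. Bidirectional fit vs DMSO.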

[17] = read-out: Interleukin-1 alpha (IL1a), IL1A (gene 3552); test: BSK_LPS_IL1a: BioMAP Diversity Plus: LPS Assay for Interleukin-1 alpha (IL1a) Biomarker Activity (AID 2283080); conditions: primary human HUVEC with PBMC; actives raise or lower the signal
Outline: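 HUVEC/PBMC co-culture, LPS system; 24 h after dosing; IL-1a by ELISA; gain or loss of signal fitted bidirectionally vs DMSO baseline.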

[18] = read-out: Monocyte Chemoattractant Protein-1 (MCP1), CCL2 (gene 6347); test: BSK_LPS_MCP1: BioMAP Diversity Plus: LPS Assay for Monocyte Chemoattractant Protein-1 (MCP1) Biomarker Activity (AID 2283081); conditions: primary human HUVEC with PBMC; actives raise or lower the signal;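 for AC50: secreted MCP-1 protein quantified by ELISA in culture supernatant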
Outline: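 ELISA read-out of MCP-1 after 24 h chemical dosing of a human umbilical vein endothelial cell/peripheral blood mononuclear cell co-culture stimulated with LPS. Gain or loss of signal fitted relative to DMSO controls.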

[19] = read-out: Interleukin-1 alpha (IL1a), IL1A (gene 3552); test: BSK_KF3CT_IL1a: BioMAP Diversity Plus: KF3CT Assay for Interleukin-1 alpha (IL1a) Biomarker Activity (AID 2283070); conditions: primary human keratinocytes with fibroblasts; actives raise or lower the signal
Outline: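 Human keratinocyte plus foreskin fibroblast primary co-culture, sampled 24 h after chemical dosing. IL-1a measured by ELISA; responses fitted bidirectionally against DMSO baseline (negative control), so gain or loss of signal both count.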

[20] = read-out: E-selectin (Homo sapiens) (UniProt P16581); test: BSK_LPS_Eselectin: BioMAP Diversity Plus: LPS Assay for Eselectin Biomarker Activity (AID 2283077); conditions: primary human HUVEC with PBMC; actives raise or lower the signal
Outline: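 ELISA readout of E-selectin, 24 h post-dose, HUVEC + PBMC co-culture (LPS system). Gain or loss of signal vs DMSO baseline, bidirectional fit.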

Measured: AC50

E-selectin (Homo sapiens), sequence (P16581 whole entry, looked up): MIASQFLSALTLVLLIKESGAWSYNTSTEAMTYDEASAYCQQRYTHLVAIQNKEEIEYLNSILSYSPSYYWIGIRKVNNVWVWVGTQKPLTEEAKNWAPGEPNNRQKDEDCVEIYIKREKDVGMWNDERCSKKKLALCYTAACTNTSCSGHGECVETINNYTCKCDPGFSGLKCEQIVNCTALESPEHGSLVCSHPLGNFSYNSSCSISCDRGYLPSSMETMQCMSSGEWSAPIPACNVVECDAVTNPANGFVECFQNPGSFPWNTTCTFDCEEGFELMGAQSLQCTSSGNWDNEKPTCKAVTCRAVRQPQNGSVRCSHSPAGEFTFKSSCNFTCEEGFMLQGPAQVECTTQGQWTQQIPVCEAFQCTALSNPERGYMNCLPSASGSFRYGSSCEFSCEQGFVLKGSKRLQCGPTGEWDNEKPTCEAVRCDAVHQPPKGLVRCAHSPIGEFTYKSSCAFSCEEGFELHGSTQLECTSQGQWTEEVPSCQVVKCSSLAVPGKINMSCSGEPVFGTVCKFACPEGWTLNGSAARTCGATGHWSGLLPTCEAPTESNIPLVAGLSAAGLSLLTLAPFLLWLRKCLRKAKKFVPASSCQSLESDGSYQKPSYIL

CCCCCCCCCC=O
active: [8] 11.9 µM
not listed: [19] | [20]
inactive: all other assays above

C#C[C@]1(O)CC[C@H]2[C@@H]3CCC4=Cc5oncc5C[C@]4(C)[C@H]3CC[C@@]21C
active: [5] 20 µM | [10] 3.28 µM | [12] 3.97 µM
not listed: [16] | [20]
inactive: all other assays above

c1ccc2c(c1)c1cccc3ccc4cccc2c4c31
active: [13] 0.0439 µM
not listed: [19]
inactive: all other assays above

C[C@H]1C[C@@H]2[C@H]([C@@H](O)C[C@@]3(C)[C@H]2CC[C@]3(O)C(=O)CO)[C@@]2(C)C=CC(=O)C=C12
inactive: [2] | [3] | [5] | [6] | [7] | [8] | [9] | [10] | [11] | [12] | [13] | [14] | [15] | [16] | [17] | [18]
active: [1] 394 nM and 339 nM | [4] 150 nM and 626 nM | [6] 0.15 µM

N#Cc1ccc(CC(=NNC(=O)Nc2ccc(OC(F)(F)F)cc2)c2cccc(C(F)(F)F)c2)cc1
active: [10] 2.21 µM
not listed: [16]
inactive: all other assays above

CCC(=O)OCc1ccccc1
not listed: [16] | [20]
inactive: all other assays above

CC1CCC(C(C)CS)CC1S (stereo unspecified)
inactive: [6] | [15]
active: [1] 7.28 µM | [2] 6.08 µM | [3] 7.33 µM | [4] 9.03 µM | [5] 2.78 µM | [7] 35.5 µM | [8] 20 µM | [9] 13.8 µM | [19] 30.2 µM | [10] 5.83 µM | [11] 20 µM | [12] 24 µM | [13] 33.7 µM | [14] 20 µM | [17] 36.3 µM | [18] 33.5 µM

CC(C)Oc1ccccc1O
not listed: [19] | [20]
inactive: all other assays above

CCn1c2ccccc2c2cc(N)ccc21
active: [5] 0.855 µM | [10] 1.49 µM | [14] 5.63 µM | [17] 0.653 µM | [18] 1.24 µM
not listed: [16] | [20]
inactive: all other assays above

O=C(O)c1ccc([N+](=O)[O-])cc1
not listed: [16] | [20]
inactive: all other assays above

CCc1c(C)cc(N)c(CC)c1N
active: [19] 1.94 µM
not listed: [16]
inactive: all other assays above

BrC1CCC(Br)C(Br)CCC(Br)C(Br)CCC1Br (stereo unspecified)
inactive: [2] | [3] | [4] | [7] | [9] | [11] | [20] | [15] | [18]
active: [1] 1.5 µM | [5] 4.68 µM | [6] 1.37 µM | [8] 4.53 µM | [10] 1.53 µM | [12] 4.72 µM | [13] 4.69 µM | [14] 4.57 µM | [16] 4.63 µM | [17] 4.58 µM
